From PubChem BioAssay (Tox21)
Several values for one entry are separate records, joined by “and”; a condition that tells them apart may be missing. Equal values may be shown once. A number with no mark means an inactive call. Records with an inconclusive call do not appear. Where a call stands in place of a potency, no number is given. Some structures have more than one record in an assay (separate samples or runs), and their calls can disagree. Activity calls are given as the source filed them. Unless noted, the call rests on the fitted dose curve; in most records, active means well fitted curve in the direction sought with a large enough effect in the repeat runs; inconclusive means weak or mixed curves; inactive means no such curve, though single readings can be large; an effect the other way counts as inactive or inconclusive.

Legend:
[1] = qHTS assay to identify small molecule agonists of the androgen receptor (AR) signaling pathway in the presence of an antagonist - cell viability counter screen (AID 1259379); further: nearly all actives have a fitted effect of over 25% in size; further: potency means the concentration at half of the fitted maximal effect;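 on activity change, negative = cytotoxicity: MDA-kb2 human breast cancer cells carrying an MMTV luciferase reporter; series mostly up to about 92 µM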
How it was run: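 Viability counter screen: CellTiter-Fluor fluorescence, measured in the same wells as the luciferase read-out. MDA-kb2 cells, 3,000/well, with nilutamide at 3.0uM final and compounds at 15 concentrations, 16 hr at 37C, 0% CO2.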

[2] = qHTS assay to identify small molecule agonists of the estrogen receptor beta (ER-beta) signaling pathway - cell viability counter screen (AID 1259380); further: nearly all actives have a fitted effect of over 30% in size; further: potency means the concentration at half of the fitted maximal effect
How it was run: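 Luminescence read-out (CellTiter-Glo, 30 min, room temp) taken in the same wells as the beta-lactamase reporter assay; ER-beta-UAS-bla HEK293T cells exposed to DMSO-dissolved compounds for 16 hr at 37C in 2% charcoal-stripped FBS medium.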

[3] = target: Androgen receptor (Homo sapiens) (UniProt P10275); assay: qHTS assay to identify small molecule agonists of the androgen receptor (AR) signaling pathway in the presence of an antagonist (AID 1259381; calls by dose curve; further: nearly all actives have a fitted effect of over 15% in size; further: potency means the concentration at half of the fitted maximal effect)
Androgen receptor (Homo sapiens), sequence (P10275 whole entry, looked up): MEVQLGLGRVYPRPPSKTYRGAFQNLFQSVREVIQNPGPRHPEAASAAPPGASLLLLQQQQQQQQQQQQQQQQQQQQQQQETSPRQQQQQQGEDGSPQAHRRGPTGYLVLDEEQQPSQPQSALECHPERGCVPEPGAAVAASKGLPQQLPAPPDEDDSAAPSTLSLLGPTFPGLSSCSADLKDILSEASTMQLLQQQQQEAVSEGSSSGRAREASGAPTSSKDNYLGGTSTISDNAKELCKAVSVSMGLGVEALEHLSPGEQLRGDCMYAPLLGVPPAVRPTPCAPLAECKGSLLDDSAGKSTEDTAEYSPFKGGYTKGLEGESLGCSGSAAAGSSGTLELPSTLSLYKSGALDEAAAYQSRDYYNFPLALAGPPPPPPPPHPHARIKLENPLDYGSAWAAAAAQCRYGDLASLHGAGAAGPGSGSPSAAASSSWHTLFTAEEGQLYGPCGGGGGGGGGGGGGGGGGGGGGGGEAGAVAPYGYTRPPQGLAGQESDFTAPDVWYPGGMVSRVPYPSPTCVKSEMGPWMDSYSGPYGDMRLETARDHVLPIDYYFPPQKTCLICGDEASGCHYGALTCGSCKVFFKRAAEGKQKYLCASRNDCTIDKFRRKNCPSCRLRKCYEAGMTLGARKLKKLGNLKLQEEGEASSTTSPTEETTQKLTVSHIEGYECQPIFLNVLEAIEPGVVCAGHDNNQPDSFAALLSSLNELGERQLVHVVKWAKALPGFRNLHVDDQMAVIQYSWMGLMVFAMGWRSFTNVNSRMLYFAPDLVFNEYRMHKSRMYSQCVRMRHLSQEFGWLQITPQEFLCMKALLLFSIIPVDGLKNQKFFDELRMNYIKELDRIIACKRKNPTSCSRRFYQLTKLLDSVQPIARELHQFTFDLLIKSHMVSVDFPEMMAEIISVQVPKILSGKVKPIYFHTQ
How it was run: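 Luciferase read-out (ONE-Glo, 30min room temperature) in MDA-kb2 MMTV-reporter cells; agonist mode run in presence of AR antagonist nilutamide, 3.0uM final. Compounds tested as 15-point series, 16hr exposure at 37C, 0% CO2.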

[4] = qHTS assay to identify small molecule antagonists of the estrogen receptor beta (ER-beta) signaling pathway - cell viability counter screen (AID 1259382); further: nearly all actives have a fitted effect of over 55% in size; further: potency means the concentration at half of the fitted maximal effect;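 on activity change, negative = cytotoxicity: HEK293T cells carrying ER-beta-UAS-bla reporter stimulated with estradiol; series mostly up to about 92 µM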
How it was run: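 Luminescent ATP read-out (CellTiter-Glo, 30 min, RT) taken in the same wells as the bla reporter assay. HEK293T ER-beta-UAS-bla cells in 2% charcoal-stripped FBS were exposed to compounds with 1nM E2 for 16 hr at 37C.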

[5] = qHTS assay to identify small molecule agonists or antagonists of the thyroid stimulating hormone receptor (TSHR) signaling pathway - wild type cell line counter screen (AID 1259384; calls by dose curve)
How it was run: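 Counter screen in untransfected Hek293: compounds (15-point titration, triplicate) plus phosphodiesterase inhibitor Ro20-1724 added after 18 h plating; 30 min RT. Intracellular cAMP via competitive d2/cryptate immunoassay, 1 h incubation.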

[6] = qHTS assay to identify small molecule agonists of the estrogen receptor alpha (ER-alpha) signaling pathway in the presence of an antagonist - cell viability counter screen (AID 1259386);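 further: cells exposed to compounds for 22 h at 37 °C before the viability read; nearly all actives have a fitted effect of over 30% in size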; further: potency means the concentration at half of the fitted maximal effect; on activity change, negative = cytotoxicity: series mostly up to about 92 µM
How it was run: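 Read-out: CellTiter-Fluor fluorescence after 1hr reagent incubation, measured in the same wells as the luciferase readout. VM7Luc4E2 cells were exposed to 15 compound concentrations with 10.0nM ICI-182,780 for 22hr at 37C.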

[7] = target: Progesterone receptor (Homo sapiens) (UniProt P06401); assay: qHTS assay to identify small molecule agonists of the progesterone receptor (PR) signaling pathway (AID 1346784; calls by dose curve; further: nearly all actives have a fitted effect of over 30% in size; further: potency means the concentration at half of the fitted maximal effect)
Progesterone receptor (Homo sapiens), sequence (P06401 whole entry, looked up): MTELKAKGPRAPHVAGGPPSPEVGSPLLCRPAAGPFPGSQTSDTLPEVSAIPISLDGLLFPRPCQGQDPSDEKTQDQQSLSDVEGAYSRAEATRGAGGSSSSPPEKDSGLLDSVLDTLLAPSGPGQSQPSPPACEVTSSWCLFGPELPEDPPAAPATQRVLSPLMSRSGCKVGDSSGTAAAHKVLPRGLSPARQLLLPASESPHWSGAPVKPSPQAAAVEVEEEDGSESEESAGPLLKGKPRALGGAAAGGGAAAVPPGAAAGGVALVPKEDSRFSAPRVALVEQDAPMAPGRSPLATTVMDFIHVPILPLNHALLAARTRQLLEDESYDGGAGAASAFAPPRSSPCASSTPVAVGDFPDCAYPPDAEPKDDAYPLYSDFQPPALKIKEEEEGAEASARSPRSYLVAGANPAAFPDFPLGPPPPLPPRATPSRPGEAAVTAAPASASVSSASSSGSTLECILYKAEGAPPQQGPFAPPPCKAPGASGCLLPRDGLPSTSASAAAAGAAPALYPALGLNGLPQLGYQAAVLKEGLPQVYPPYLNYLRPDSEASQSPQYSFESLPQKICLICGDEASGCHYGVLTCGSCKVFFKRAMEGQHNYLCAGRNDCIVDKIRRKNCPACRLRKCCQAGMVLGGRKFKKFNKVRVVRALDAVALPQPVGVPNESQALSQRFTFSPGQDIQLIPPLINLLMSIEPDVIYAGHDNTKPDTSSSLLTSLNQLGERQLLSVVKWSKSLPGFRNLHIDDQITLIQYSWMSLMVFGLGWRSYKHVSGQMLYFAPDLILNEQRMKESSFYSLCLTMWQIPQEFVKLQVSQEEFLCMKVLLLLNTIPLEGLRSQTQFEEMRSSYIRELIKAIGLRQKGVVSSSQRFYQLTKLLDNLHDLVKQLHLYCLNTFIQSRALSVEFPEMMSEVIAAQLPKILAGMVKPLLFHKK
How it was run: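 Seed PR-UAS-bla HEK 293T cells (2% charcoal-stripped FBS), incubate 6 hr at 37C; add compounds in DMSO, 16 hr at 37C; add LiveBLAzer B/G substrate, 2 hr RT; read fluorescence intensity.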

[8] = target: Progesterone receptor (Homo sapiens) (UniProt P06401); assay: qHTS assay to identify small molecule antagonists of the progesterone receptor (PR) signaling pathway (AID 1346795; active means well fitted inhibition curve with a large enough effect in the signal ratio in the repeat runs, not every such curve was filed as active; the % refers to the signal ratio; further: potency means the concentration at half of the fitted maximal effect)
How it was run: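 Screening used a GripTite HEK293T line with PR-responsive UAS-beta-lactamase. Cells were challenged with compound in the presence of 1 nM R5020 final for 16 hr at 37C; B/G FRET substrate, 2 hr room temperature, fluorescence.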

[9] = target: Estrogen receptor (Homo sapiens) (UniProt P03372); assay: qHTS assay to identify small molecule agonists of the estrogen receptor alpha (ER-alpha) signaling pathway in the presence of an antagonist (AID 1259383; calls by dose curve; further: top concentration of the series differs between compounds; nearly all actives have a fitted effect of over 15% in size)
Estrogen receptor (Homo sapiens), sequence (P03372 whole entry, looked up): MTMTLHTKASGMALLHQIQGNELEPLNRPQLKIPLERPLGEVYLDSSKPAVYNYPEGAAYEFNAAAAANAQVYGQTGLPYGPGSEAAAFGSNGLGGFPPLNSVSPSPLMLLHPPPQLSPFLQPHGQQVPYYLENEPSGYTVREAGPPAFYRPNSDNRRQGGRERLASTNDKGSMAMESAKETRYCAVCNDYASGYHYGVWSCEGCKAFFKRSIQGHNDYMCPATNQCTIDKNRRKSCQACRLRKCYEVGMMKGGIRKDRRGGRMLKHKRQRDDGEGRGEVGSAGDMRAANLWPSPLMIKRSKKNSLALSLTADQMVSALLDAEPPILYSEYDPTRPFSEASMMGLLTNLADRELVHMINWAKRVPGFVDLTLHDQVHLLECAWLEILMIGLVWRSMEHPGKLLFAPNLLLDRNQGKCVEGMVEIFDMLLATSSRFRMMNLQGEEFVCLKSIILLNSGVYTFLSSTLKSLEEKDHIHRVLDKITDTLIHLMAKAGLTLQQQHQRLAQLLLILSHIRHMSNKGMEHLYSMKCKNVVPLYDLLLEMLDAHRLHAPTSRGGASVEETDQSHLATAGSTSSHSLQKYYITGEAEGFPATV
How it was run: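 Luciferase luminescence (ONE-Glo, 30min at room temperature) measured in VM7Luc4E2 cells after 22hr compound exposure at 15 concentrations, with 10.0nM ICI-182,780 final present; cells express endogenous ER-alpha and carry four EREs upstream of luciferase.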

[10] = target: Thyrotropin receptor (Homo sapiens) (UniProt P16473); assay: qHTS assay to identify small molecule antagonists of the thyroid stimulating hormone receptor (TSHR) signaling pathway (AID 1259385; calls by dose curve; further: nearly all actives have a fitted effect of over 20% in size)
Thyrotropin receptor (Homo sapiens), sequence (P16473 whole entry, looked up): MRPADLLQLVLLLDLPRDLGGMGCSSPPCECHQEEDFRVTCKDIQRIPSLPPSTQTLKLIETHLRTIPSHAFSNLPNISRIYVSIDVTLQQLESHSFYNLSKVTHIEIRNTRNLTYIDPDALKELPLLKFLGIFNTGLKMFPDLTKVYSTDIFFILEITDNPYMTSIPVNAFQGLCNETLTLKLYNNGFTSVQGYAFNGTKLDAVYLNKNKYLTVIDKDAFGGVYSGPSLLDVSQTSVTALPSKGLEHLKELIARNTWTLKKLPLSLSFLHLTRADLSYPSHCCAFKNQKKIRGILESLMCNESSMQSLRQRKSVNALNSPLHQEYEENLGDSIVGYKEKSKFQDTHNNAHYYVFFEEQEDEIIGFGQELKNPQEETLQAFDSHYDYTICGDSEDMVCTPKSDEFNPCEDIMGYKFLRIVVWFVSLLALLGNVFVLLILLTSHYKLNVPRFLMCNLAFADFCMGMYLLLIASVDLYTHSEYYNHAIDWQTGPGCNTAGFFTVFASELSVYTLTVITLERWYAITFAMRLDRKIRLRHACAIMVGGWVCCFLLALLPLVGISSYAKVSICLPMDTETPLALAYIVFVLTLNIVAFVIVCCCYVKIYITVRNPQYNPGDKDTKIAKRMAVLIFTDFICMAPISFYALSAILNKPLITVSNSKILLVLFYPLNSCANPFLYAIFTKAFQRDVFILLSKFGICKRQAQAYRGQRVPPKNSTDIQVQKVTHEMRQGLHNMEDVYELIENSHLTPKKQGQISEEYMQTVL
How it was run: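 Antagonist mode: compound-treated TSHR-expressing HEK293 cells were stimulated with 1.5 ng/mL TSH (final) in presence of Ro20-1724 for 30 min at RT. HTRF cAMP detection after 1 h; each compound tested at 15 concentrations, triplicate.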

| Structure (SMILES) | Potency [1] | Potency [2] | Potency [3] | Potency [4] | outcome [5] | Potency [6] | Potency [7] | Potency [8] | Potency [9] | Potency [10] | activity change, negative = cytotoxicity [2] | activity change, negative = cytotoxicity [6] | activity change, negative = inhibition [8] |
| --- | --- | --- | --- | --- | --- | --- | --- | --- | --- | --- | --- | --- | --- |
| Nc1cc([N+](=O)[O-])ccc1O | 48.6 µM (active) and 54.2 µM (active) | inactive | inactive | inactive | inactive | 43.3 µM (active) and 27.2 µM (active) | inactive | inactive | – | – | – | – | – |
| CCCCCCCC(=O)OC | inactive | inactive | – | inactive | inactive | inactive | inactive | inactive | inactive | inactive | – | – | – |
| CC1CCC(C(C)C)C(O)C1 (stereo not given) | inactive | inactive | inactive | inactive | inactive | inactive | inactive | inactive | – | inactive | – | – | – |
| O=C(O)CCCC[C@@H]1SC[C@@H]2NC(=O)N[C@@H]21 | inactive | inactive | – | inactive | inactive | inactive | – | – | inactive | inactive | – | – | – |
| C[C@H]1C[C@@H]2[C@H]([C@@H](O)C[C@@]3(C)[C@H]2CC[C@]3(O)C(=O)CO)[C@@]2(C)C=CC(=O)C=C12 | inactive | inactive | 54.5 nM (active) and 59.6 nM (active) | inactive | – | inactive | 48.6 µM (active) | – | – | – | – | – | – |
| Cc1cnc(C(=O)NCCc2ccc(S(=O)(=O)NC(=O)NC3CCCCC3)cc2)cn1 | inactive | inactive | – | inactive | inactive | inactive | inactive | inactive | inactive | inactive | – | – | – |
| CN(C)CCCN | inactive | inactive | – | inactive | inactive | inactive | inactive | inactive | inactive | inactive | – | – | – |
| Cc1ccc(N(C)C)cc1 | inactive | inactive | inactive | inactive | inactive | inactive | inactive | inactive | inactive | inactive | – | – | – |
| c1ccc2c(c1)ccc1ccccc12 | inactive | inactive | inactive | inactive | inactive | inactive | inactive | inactive | inactive | inactive | – | – | – |
| C[Si](O[Si](C)(C)C)O[Si](C)(C)C | inactive | inactive | inactive | inactive | inactive | inactive | inactive | inactive | – | inactive | – | – | – |
| O=C(O)c1ccccc1C(c1ccc(O)cc1)c1ccc(O)cc1 | inactive | inactive | inactive | inactive | inactive | inactive | inactive | inactive | inactive | inactive | – | – | – |
| NNc1nncc2ccccc12 | inactive | 21.7 µM (active) | – | inactive | inactive | – | inactive | 61.1 µM (active) | – | inactive | -0.605% [at 19 µM] | -0.882% [at 19 µM] | 9.77% [at 18.9 µM] |
| CC(=O)OCC(=O)[C@@]12N=C(C)O[C@@H]1C[C@H]1[C@@H]3CCC4=CC(=O)C=C[C@]4(C)[C@H]3[C@@H](O)C[C@@]12C | inactive | inactive | – | inactive | inactive | inactive | 0.686 µM (active) | inactive | inactive | inactive | – | – | – |
| C#CCN(C)Cc1ccccc1 | inactive | inactive | – | inactive | inactive | inactive | inactive | inactive | inactive | inactive | – | – | – |
| C/C=C1/CC2C=CC1C2 (stereo not given) | inactive | inactive | – | inactive | – | inactive | inactive | inactive | inactive | – | – | – | – |
| CC[C@H](C)C(=O)O[C@H]1C[C@@H](C)C=C2C=C[C@H](C)[C@H](CC[C@@H]3C[C@@H](O)CC(=O)O3)[C@H]21 | inactive | 34.9 µM (active) and 30.5 µM (active) and 15 µM (active) | – | 39.1 µM (active) and 26.6 µM (active) | inactive | inactive | inactive | inactive | inactive | inactive | – | – | – |
| OCc1cccnc1 | inactive | inactive | – | inactive | – | inactive | inactive | inactive | inactive | – | – | – | – |
| CCC(O)OC(O)CC (stereo not given) | inactive | inactive | – | inactive | inactive | inactive | inactive | inactive | inactive | inactive | – | – | – |
| C=CCNC(N)=S | inactive | inactive | – | inactive | inactive | inactive | inactive | inactive | – | inactive | – | – | – |
| CC(=O)CC(=O)Nc1ccccc1C | inactive | inactive | – | inactive | inactive | inactive | inactive | inactive | inactive | inactive | – | – | – |
| CCCCCCCCCC | inactive | inactive | – | inactive | inactive | inactive | inactive | inactive | inactive | inactive | – | – | – |
| O=S1(=O)CC=CC1 | inactive | inactive | – | inactive | inactive | inactive | inactive | inactive | inactive | inactive | – | – | – |
| Cc1cccc(O)c1 | inactive | inactive | – | inactive | – | inactive | inactive | inactive | inactive | – | – | – | – |
| Cc1cc(C)c(C)cc1C | inactive | inactive | – | inactive | inactive | inactive | inactive | inactive | inactive | inactive | – | – | – |
| CN(C)CCOCCN(C)C | inactive | inactive | – | inactive | inactive | inactive | inactive | inactive | – | inactive | – | – | – |
| O=C(O)c1cc(C(=O)O)cc(S(=O)(=O)O)c1 | inactive | inactive | – | inactive | inactive | inactive | inactive | inactive | – | inactive | – | – | – |
| OC[C@H]1O[C@@](CO)(O[C@H]2O[C@H](CO)[C@@H](O)[C@H](O)[C@H]2O)[C@@H](O)[C@@H]1O | inactive | inactive | – | inactive | – | inactive | inactive | inactive | inactive | – | – | – | – |
